p53 reactivator: qHTS assay for re-activators of p53 using a Luc reporter | H1299 p53-A138V BP100-luciferase reporter, luminescence, 24 h | Potency, µM (series often up to 92.2 µM), for the others: at the top dose activity change, positive = activation, most hits filed as activators | actives 0.063% (n = 320,000) | AID 504706, 2011; note: % of control where 0% means no effect; nearly all actives have a fitted effect of over 45% in size
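p53-null H1299 cells stably carrying temperature-sensitive p53-A138V and a BP100-luciferase reporter were pinned with compounds (4-point, 1:5 series) and held 24 hrs at 37 deg C. Luminescence was read 10 min after detection reagent.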
Rab9 prom act: qHTS Assay for Rab9 Promoter Activators | Huh7 Rab9 promoter-luciferase reporter, luminescence, 24 h | Potency, µM (highest dose often 9.22 µM), without a hit: top-dose activation, negative = inhibition, usual class: activators | actives 2.8% (n = 320,000) | AID 485297, 2010; note: % of control where 0% means no effect; nearly all actives have a fitted effect of over 60% in size
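Luminescence from Amplite-detected luciferase (10 minutes, ambient) reports Rab9 promoter activation. Before that, stable Rab9-luciferase Huh7 cells (1500/well, reduced-serum OP-MEM I plus 10% FBS) were exposed to compound for 24 hours at 37C.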
FLuc counter: qHTS profiling assay for firefly luciferase inhibitor/activator using purifed enzyme and Km concentrations of substrates (counterscreen for miR-21 project) | purified FLuc, Km substrates, luminescence inhibition | Potency, µM (top dose mostly 57.5 µM), for inactives: at the highest dose activity change, negative = inhibition, hits mostly inhibitors | actives 6.9% (n = 360,000);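 note: plate controls were vehicle for no effect and reference inhibitor for full effect; nearly all actives have a fitted effect of over 55% in size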
Target sequence (P08659 whole entry, looked up): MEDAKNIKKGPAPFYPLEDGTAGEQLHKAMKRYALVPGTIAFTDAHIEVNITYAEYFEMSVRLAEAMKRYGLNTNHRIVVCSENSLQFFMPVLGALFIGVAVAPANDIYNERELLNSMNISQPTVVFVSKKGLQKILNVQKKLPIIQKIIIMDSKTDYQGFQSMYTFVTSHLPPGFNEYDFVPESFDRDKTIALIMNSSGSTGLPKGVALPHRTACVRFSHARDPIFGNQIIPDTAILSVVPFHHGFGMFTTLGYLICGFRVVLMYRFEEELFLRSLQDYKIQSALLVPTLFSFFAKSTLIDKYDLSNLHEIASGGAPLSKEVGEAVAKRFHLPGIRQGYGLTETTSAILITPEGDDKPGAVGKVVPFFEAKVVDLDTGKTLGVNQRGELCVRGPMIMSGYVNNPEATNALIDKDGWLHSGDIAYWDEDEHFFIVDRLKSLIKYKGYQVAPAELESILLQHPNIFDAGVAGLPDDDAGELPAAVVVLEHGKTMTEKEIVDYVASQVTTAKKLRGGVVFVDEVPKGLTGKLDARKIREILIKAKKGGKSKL
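Purified P. pyralis luciferase (10nM final) with 10uM D-luciferin and 10uM ATP (Km levels) in 50mM Tris acetate pH 7.5, 10mM Mg acetate, 0.01% Tween-20, 0.05% BSA; qHTS 6-point titration, ~60 µM downward; luminescence read.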
SMN2 splice enh: qHTS Assay for Enhancers of SMN2 Splice Variant Expression | actives 2.8% (n = 210,000) | HEK293 SMN2-luciferase splicing reporter, luminescence, 30-36 h | AID 1458, 2008 | Potency, µM (series often up to 46.1 µM), for the others: top-dose activity change, positive = activation, hits mostly activators; note: % of control where 0% means no effect; nearly all actives have a fitted effect of over 55% in size
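qHTS luciferase splicing reporter: luminescence rises when SMN2 exon 7 is included in transfected HEK293 cells. Compound exposure lasted 30-36 h at 37C, with 4.5 mM final sodium butyrate as control, followed by a ONE-Glo read.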
ELG1 genotox: qHTS screen for small molecules that induce genotoxicity in human embryonic kidney (HEK293T) cells expressing luciferase-tagged ELG1; Potency, µM (titrated, usually from 46 µM), without a hit: at the highest dose activity change, positive = activation, most hits filed as activators; HEK293T ELG1-luciferase reporter, luminescence, 16 h; actives 1.3% (n = 330,000); note: % of control where 0% means no effect; nearly all actives have a fitted effect of over 60% in size
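Luminescence read-out: rising ELG1-luciferase signal, reflecting elevated ELG1 protein under genetic stress, flags genotoxic compounds. Cells were treated for 16 hr at 37 °C before ONE-Glo detection.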
NPC1 promoter act: qHTS Assay for NPC1 Promoter Activators; AID 485313, 2010; Huh7 NPC1 promoter luciferase reporter, 24 h; Potency, µM (doses to about 9.22 µM), inactives show at the highest dose activation, usual class: activators; actives 2.4% (n = 320,000); note: % of control where 0% means no effect; nearly all actives have a fitted effect of over 60% in size
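Stable NPC1-promoter luciferase Huh7 line; cpd (DMSO) 24 h, 37 °C, 5% CO2; Amplite luciferase reagent 10 min RT; luminescence readout. qHTS format.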
An asterisk follows results filed as active; [ ] = remark or other dose. Most compounds without a hit are left out; they make up all but 7.4% or so of the library. Calls come from the whole dose curve; as a rule, active = well fitted curve in the direction sought with a large enough effect; inconclusive = small, poorly fitted or top-dose-only effect, or another doubt; inactive = no such curve, though single readings can be large; an effect the other way counts as inactive or inconclusive. Potency is the fitted concentration of half-maximal effect.

COc1cc(/C=N/N=C(N)N)ccc1OCc1ccc(Cl)cc1 was read as p53 reactivator 0.0%, Rab9 prom act inconclusive, FLuc counter 3.01µM*, SMN2 splice enh 20.8%, ELG1 genotox 9.2µM* and NPC1 promoter act inconclusive.
COc1cc(/C=N/N=C2/NC(=O)C(CC(=O)O)S2)ccc1OCc1ccc(Cl)cc1 (centres undefined) was read as p53 reactivator inconclusive, Rab9 prom act -0.3%, FLuc counter 19µM*, SMN2 splice enh 11.2µM*, ELG1 genotox inconclusive and NPC1 promoter act -1.2%.
`Cc1cc(Cl)ccc1OCC(=O)NC1CCCC1` gave p53 reactivator 18.5%, Rab9 prom act 1.6%, FLuc counter inconclusive, SMN2 splice enh -76.3%, ELG1 genotox inconclusive and NPC1 promoter act -0.9%.
`CC(/C=C/c1ccccc1)=N/O` gave p53 reactivator inconclusive, Rab9 prom act 15.5%, FLuc counter inconclusive, SMN2 splice enh -7.9%, ELG1 genotox 8.2% and NPC1 promoter act 12.6%.
Screening Cc1ccc(S(=O)(=O)c2nnn3c2nc(Nc2ccc(C(C)C)cc2)c2sccc23)cc1C returned FLuc counter 3.9%.
Screening Cc1nn(C)c(C(=O)N2CCc3ccccc32)c1Br returned p53 reactivator -5.8%, Rab9 prom act 1.9%, FLuc counter 0.4%, SMN2 splice enh -4.3%, ELG1 genotox -3.2% and NPC1 promoter act -5.3%.
`CCCCCC(O)(c1ccc(OCC)cc1)C(CN1CCOCC1)c1ccccc1` (centres undefined) gave p53 reactivator -1.3%, Rab9 prom act -5.1%, FLuc counter -0.7%, ELG1 genotox -10.1% and NPC1 promoter act -6.2%.
For COc1ccccc1Nc1nc(-c2ccccc2F)nc2ccccc12 the results were FLuc counter -7.9%.
`CN(CC(=O)O)Cc1nc2ccccc2[nH]1` gave p53 reactivator 20.4%, Rab9 prom act -3.3%, FLuc counter 21.3µM*, SMN2 splice enh 0.7%, ELG1 genotox inconclusive and NPC1 promoter act 0.8%.
Screening C/C(=N\NC(=O)c1nn(C)cc1Br)c1cccc(NC(=O)C2CCCC2)c1 returned p53 reactivator inconclusive, Rab9 prom act 7.8%, FLuc counter inconclusive, SMN2 splice enh 1.1%, ELG1 genotox -3.3% and NPC1 promoter act 1.7%.
For Cc1ccc(/C(N)=N/OC(=O)c2ccco2)cc1 the results were p53 reactivator 17.8µM*, Rab9 prom act 2.51µM*, FLuc counter 2.39µM*, SMN2 splice enh 11.2µM*, ELG1 genotox inconclusive and NPC1 promoter act 3.98µM*.
CN(C)c1ccc(/C=N/NC(=O)c2ccc3c(c2)OCCO3)cc1 was read as p53 reactivator inconclusive, Rab9 prom act inconclusive, FLuc counter 4.78µM*, ELG1 genotox inconclusive and NPC1 promoter act inconclusive.
CCNc1c(NC(=O)c2cc(OCC)c(OCC)c(OCC)c2)c(=O)oc2ccccc12 was read as FLuc counter 0.1% and SMN2 splice enh -7.4%.
Screening Cc1nn(-c2ccccc2)c(Cl)c1/C=N/NC(=O)c1ccn[nH]1 returned p53 reactivator inconclusive, Rab9 prom act 1.12µM*, FLuc counter 0.757µM*, ELG1 genotox 8.2µM* and NPC1 promoter act 0.224µM*.
COc1ccc(C(=O)/C(=C/c2cccs2)c2nc3ccccc3o2)cc1 was read as p53 reactivator 21.7%, Rab9 prom act 3.55µM*, FLuc counter -12.5%, SMN2 splice enh -71.8%, ELG1 genotox inconclusive and NPC1 promoter act 3.98µM*.
Screening COc1ccc(CCNC(=O)CSc2cn(CCNC(=O)c3cccc(C(F)(F)F)c3)c3ccccc23)cc1OC returned FLuc counter -17.0% and SMN2 splice enh -65.7%.
Screening COc1ccc(/C=C/C(=O)NC(=S)Nc2cc([N+](=O)[O-])ccc2O)cc1OC returned p53 reactivator 2.9%, Rab9 prom act 0.7%, FLuc counter 7.57µM*, SMN2 splice enh 2.7%, ELG1 genotox 1.6% and NPC1 promoter act -0.6%.
O=C(c1ccc(Br)o1)N1CCCc2ccccc21 was read as p53 reactivator 16.3%, Rab9 prom act 0.3%, FLuc counter -1.6%, SMN2 splice enh 1.6%, ELG1 genotox 0.7% and NPC1 promoter act -0.2%.
`Cc1ccc(S(=O)(=O)N2CCN(C(=O)c3ccccc3OCc3c(C)noc3C)CC2)cc1` gave p53 reactivator -5.8%, Rab9 prom act 2.3%, FLuc counter 11.1%, ELG1 genotox 4.9% and NPC1 promoter act -2.7%.
Screening Cc1cccc(Nc2nc(N)nc(CSC(=S)N3CCOCC3)n2)c1 returned p53 reactivator 14.7%, Rab9 prom act inconclusive, FLuc counter -3.9%, ELG1 genotox 16.6% and NPC1 promoter act inconclusive.
`Cc1nc(Nc2ccccc2)sc1C(=O)c1ccccc1` gave p53 reactivator 12.8%, Rab9 prom act 3.55µM*, FLuc counter 21.3µM*, ELG1 genotox 12.6% and NPC1 promoter act inconclusive.
CC(/C=N/NC(=O)c1n[nH]c2c1CCC2)=C\c1ccccc1 was read as p53 reactivator inconclusive, Rab9 prom act 2.4%, FLuc counter 4.78µM*, SMN2 splice enh inconclusive, ELG1 genotox 2.31µM* and NPC1 promoter act 27.7%.
`CCCC(=O)Nc1ccc(-c2cnc(-c3ccc(NC(=O)CCC)cc3)nc2)cc1` gave p53 reactivator -8.7%, Rab9 prom act 1.8%, FLuc counter 9.1%, ELG1 genotox 4.3% and NPC1 promoter act -4.1%.
O=C(NC(=S)Nc1ccc(N2CCCCC2)cc1)c1ccc2c(c1)OCCO2 was read as p53 reactivator inconclusive, Rab9 prom act -11.1%, FLuc counter inconclusive, SMN2 splice enh -42.7%, ELG1 genotox inconclusive and NPC1 promoter act -4.8%.
`Fc1ccc(N/N=C/C=C/c2ccccc2)c(F)c1` gave p53 reactivator inconclusive, Rab9 prom act inconclusive, FLuc counter 26.9µM*, SMN2 splice enh inconclusive, ELG1 genotox inconclusive and NPC1 promoter act inconclusive.
`Cc1ccc(NC(=O)Cn2sc3nc(C)cc(C)c3c2=O)c(Cl)c1` gave p53 reactivator -11.2%, Rab9 prom act -3.9%, FLuc counter 10.7µM*, ELG1 genotox 0.8% and NPC1 promoter act 2.9%.
c1ccc2[nH]c(CCCc3nc4ccccc4[nH]3)nc2c1 was read as Rab9 prom act -2.1%, FLuc counter -0.5%, ELG1 genotox 1.4% and NPC1 promoter act 6.7%.
`Oc1cccc(NC(=S)N=Nc2c(O)[nH]c3ccccc23)c1` gave p53 reactivator 25.8%, Rab9 prom act 22.4%, FLuc counter 19µM*, ELG1 genotox inconclusive and NPC1 promoter act 16.0%.
For CCOc1ccc(NC(=O)Cc2ccc(-n3c(C)nc4cccnc43)cc2)cc1 the results were FLuc counter 0.3%.
